PubChem BioAssay (NCATS)
A number with no mark means an inactive call. Records with an inconclusive call do not appear. A call without a number means that no potency is given here. The source made the active and inactive calls. Unless noted, calls follow the shape of the dose curve; as a rule, active = well fitted cell-killing curve with a large enough effect; inconclusive = small, poorly fitted or top-dose-only effect; inactive = flat fitted curve, though single readings scatter.

Tests used:
[1] = Cell Viability - LYMP2-025 (AID 976); also: series mostly up to about 92 µM
Method in brief: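 Cytotoxicity read as loss of intracellular ATP (luciferase luminescence) after 24 h compound treatment at 37 C. Uses LYMP2-025 lymphoblastoid cells in 1536-well format; Hill-equation modelling gives AC50; tetraoctylammonium bromide as positive control.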

[2] = Cell Viability - LYMP2-002 (AID 977); also: series mostly up to about 92 µM
Method in brief: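 In this qHTS viability screen, 2500 human lymphoblastoid cells per well receive compound for 24 hr at 37 C, and luciferase-based ATP luminescence gives the viability signal. Tetraoctylammonium bromide serves as positive control.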

[3] = Cell Viability - LYMP2-006 (AID 978); also: series mostly up to about 92 µM; nearly all actives have a fitted effect of over 60% in size
Method in brief: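 qHTS, 1536-well; 2500 cells/well, 5 hr 37 C; cpd 24 hr 37 C; CellTiter-Glo 30 min RT; luminescence. Tetraoctylammonium bromide pos. ctrl. AC50 via Hill eqn.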

[4] = Cell Viability - LYMP2-007 (AID 979);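 also: cells exposed to compound for 24 h before reading; nearly all actives have a fitted effect of over 60% in size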
Method in brief: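 AC50 values come from Hill-equation fits of luminescent intracellular ATP (CellTiter-Glo, 30 min, room temperature) following 24 h compound exposure at 37 C. Cells: LYMP2-007 lymphoblastoid line, 2500 per well, in complete culture medium.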

[5] = Cell Viability - LYMP2-008 (AID 980); also: nearly all actives have a fitted effect of over 60% in size
Method in brief: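 Cytotoxicity determined from ATP-dependent luciferase luminescence (CellTiter-Glo) following 24 h compound exposure of human lymphoblastoid LYMP2-008 cells at 37 C. Concentration-response data fitted to the Hill equation to give AC50.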

[6] = Cell Viability - LYMP2-010 (AID 981); also: nearly all actives have a fitted effect of over 55% in size
Method in brief: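 CellTiter-Glo ATP luminescence measured cytotoxicity after 24 h compound exposure at 37 C. LYMP2-010 cells were seeded at 2500/well, with tetraoctylammonium bromide as control; concentration-response curves gave AC50 values by the Hill equation.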

[7] = Cell Viability - LYMP2-012 (AID 982);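 also: cellular ATP by luciferase luminescence where a drop means cytotoxicity; cells exposed to compound for one day before reading; nearly all actives have a fitted effect of over 55% in size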
[8] = Cell Viability - LYMP2-014 (AID 983); also: series mostly up to about 92 µM; nearly all actives have a fitted effect of over 50% in size
Method in brief: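 Intracellular ATP loss, read by luciferase luminescence, measures acute cytotoxicity after 24 h compound exposure of lymphoblastoid LYMP2-014 cells (2500/well, 37 C). Concentration-response data fitted to the Hill equation for AC50.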

[9] = Cell Viability - LYMP2-016 (AID 984); also: nearly all actives have a fitted effect of over 55% in size
Method in brief: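 qHTS, 1536-well: 2500 LYMP2-016 cells/well, 5 hr 37 C, compound added, 24 hr 37 C, CellTiter-Glo 30 min RT, luminescence. Tetraoctylammonium bromide positive control. AC50 via Hill fit.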

[10] = Cell Viability - LYMP2-018 (AID 985); also: nearly all actives have a fitted effect of over 50% in size
Method in brief: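 Viability read as CellTiter-Glo luminescence (cellular ATP) after 24 hr compound exposure at 37 C of 2500 LYMP2-018 lymphoblastoid cells/well, pre-plated 5 hr. Hill-equation modelling gave AC50.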

[11] = Cell Viability - LYMP2-022 (AID 987); also: nearly all actives have a fitted effect of over 55% in size
Method in brief: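 Cytotoxicity read as decreased cellular ATP (CellTiter-Glo luminescence, 30 min room temperature) after 24 hours compound exposure of 2500 lymphoblastoid LYMP2-022 cells/well at 37 C. Concentration-response data fitted with standard Hill equation for AC50.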

[12] = Cell Viability - LYMP2-024 (AID 988); also: nearly all actives have a fitted effect of over 60% in size
Method in brief: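 Cytotoxicity was taken as a decrease in ATP (CellTiter-Glo luminescence) after 24 hr compound exposure at 37 C of LYMP2-024 lymphoblastoid cells, 2500 cells/well. Concentration-response data were fitted to the Hill equation to give AC50.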

[13] = Cell Viability - LYMP2-026 (AID 989); also: nearly all actives have a fitted effect of over 50% in size
Method in brief: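 Cytotoxicity read as ATP-dependent luminescence (CellTiter-Glo, 30 min room temperature) after 24 h compound treatment at 37 C. LYMP2-026 lymphoblastoid line seeded at 2500 cells/well; AC50 derived by standard Hill equation.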

[14] = Cell Viability - LYMP1-002 - Assay at 24 hr (AID 993)
Method in brief: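 qHTS cytotoxicity at 24 h: CellTiter-Glo ATP luminescence in lymphoblastoid line LYMP1-002 incubated with compound at 37 °C. Concentration-response modeled with the Hill equation for AC50; tetraoctylammonium bromide served as positive control.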

[15] = Cell Viability - LYMP1-002 - Assay at 40 hr (AID 994); also: nearly all actives have a fitted effect of over 60% in size
Method in brief: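 Cytotoxicity was read as loss of cellular ATP (CellTiter-Glo luminescence) after 40 hr compound exposure at 37 C of 2500 LYMP1-002 lymphoblastoid cells per well. Concentration-response data were fitted with the standard Hill equation to give AC50.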

[16] = qHTS Assay for Identification of Small Molecule Inducers of Hypoxia Response (AID 2120; active = well fitted curve in the direction sought with a large enough effect in the signal ratio, with a control signal flat, not every such curve was filed as active; the % refers to the signal ratio)
Method in brief: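 Reporter induction read as the CCF4 blue/green (460nm/530nm) emission ratio after 2.5 h dye loading at room temperature. ME-180 HRE-beta-lactamase cells received titrated compounds for 17 h at 37 degrees Celsius; AC50 values derived.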

[17] = target: Estrogen receptor (Homo sapiens) (UniProt P03372); assay: qHTS assay for small molecule antagonists of estrogen receptor alpha signaling (AID 588513; active = well fitted curve in the direction sought with a large enough effect in the signal ratio, with a control signal flat, not every such curve was filed as active; the % refers to the signal ratio)
Sequence of Estrogen receptor (Homo sapiens) (P03372 whole entry, looked up): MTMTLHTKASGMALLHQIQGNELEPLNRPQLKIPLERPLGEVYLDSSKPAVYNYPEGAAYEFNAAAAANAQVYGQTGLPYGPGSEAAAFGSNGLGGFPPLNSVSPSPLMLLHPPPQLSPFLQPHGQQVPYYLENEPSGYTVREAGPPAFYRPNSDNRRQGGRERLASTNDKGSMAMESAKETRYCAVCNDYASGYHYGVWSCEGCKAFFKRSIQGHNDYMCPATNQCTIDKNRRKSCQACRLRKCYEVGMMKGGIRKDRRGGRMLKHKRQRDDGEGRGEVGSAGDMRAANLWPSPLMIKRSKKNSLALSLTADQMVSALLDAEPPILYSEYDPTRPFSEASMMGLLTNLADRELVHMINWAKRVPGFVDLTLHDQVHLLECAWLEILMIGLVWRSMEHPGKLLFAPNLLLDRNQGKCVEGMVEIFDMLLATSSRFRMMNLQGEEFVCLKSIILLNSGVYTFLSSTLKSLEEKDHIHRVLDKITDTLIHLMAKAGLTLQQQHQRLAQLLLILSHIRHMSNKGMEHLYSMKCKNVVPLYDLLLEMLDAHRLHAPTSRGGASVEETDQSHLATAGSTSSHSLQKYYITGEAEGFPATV
Method in brief: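 Beta-lactamase reporter, antagonist mode, HEK 293 GripTite cells; 0.5nM E2 stimulus, 18 h, 37 C; CCF4 dye 2 h RT; fluorescence. IC50 and efficacy from Hill fits, normalized to E2 and DMSO.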

[18] = target: Estrogen receptor (Homo sapiens) (UniProt P03372); assay: qHTS assay for small molecule agonists of estrogen receptor alpha signaling (AID 588514; calls by dose curve; also: nearly all actives have a fitted effect of over 70% in size; also: potency is read from the fitted curve at half-maximal effect)
Method in brief: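 EC50 and efficacy came from Hill fits of beta-lactamase reporter signal (CCF4 dye, 2 h at room temperature) scaled between DMSO and 20 nM 17-beta-estradiol. Agonist mode: HEK293 ER-alpha-UAS-bla cells in charcoal/dextran-stripped serum medium, 18 h compound exposure at 37 C.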

[19] = Cell Viability - LYMP2-020 (AID 986)
Method in brief: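 Cytotoxicity in qHTS format: luminescent ATP readout from CellTiter-Glo after 24 h compound exposure at 37 C in complete medium. LYMP2-020 lymphoblastoid cells were seeded at 2500/well; concentration-response data fitted to the Hill equation for AC50.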

[20] = target: Androgen receptor (Homo sapiens) (UniProt P10275); assay: qHTS assay for small molecule agonists of androgen receptor signaling (AID 588515; active = well fitted curve in the direction sought with a large enough effect in the signal ratio, with a control signal flat; the % refers to the signal ratio); settings: AR-UAS-bla HEK293, beta-lactamase ratio, agonist 16 h; active compounds read high
Sequence of Androgen receptor (Homo sapiens) (P10275 whole entry, looked up): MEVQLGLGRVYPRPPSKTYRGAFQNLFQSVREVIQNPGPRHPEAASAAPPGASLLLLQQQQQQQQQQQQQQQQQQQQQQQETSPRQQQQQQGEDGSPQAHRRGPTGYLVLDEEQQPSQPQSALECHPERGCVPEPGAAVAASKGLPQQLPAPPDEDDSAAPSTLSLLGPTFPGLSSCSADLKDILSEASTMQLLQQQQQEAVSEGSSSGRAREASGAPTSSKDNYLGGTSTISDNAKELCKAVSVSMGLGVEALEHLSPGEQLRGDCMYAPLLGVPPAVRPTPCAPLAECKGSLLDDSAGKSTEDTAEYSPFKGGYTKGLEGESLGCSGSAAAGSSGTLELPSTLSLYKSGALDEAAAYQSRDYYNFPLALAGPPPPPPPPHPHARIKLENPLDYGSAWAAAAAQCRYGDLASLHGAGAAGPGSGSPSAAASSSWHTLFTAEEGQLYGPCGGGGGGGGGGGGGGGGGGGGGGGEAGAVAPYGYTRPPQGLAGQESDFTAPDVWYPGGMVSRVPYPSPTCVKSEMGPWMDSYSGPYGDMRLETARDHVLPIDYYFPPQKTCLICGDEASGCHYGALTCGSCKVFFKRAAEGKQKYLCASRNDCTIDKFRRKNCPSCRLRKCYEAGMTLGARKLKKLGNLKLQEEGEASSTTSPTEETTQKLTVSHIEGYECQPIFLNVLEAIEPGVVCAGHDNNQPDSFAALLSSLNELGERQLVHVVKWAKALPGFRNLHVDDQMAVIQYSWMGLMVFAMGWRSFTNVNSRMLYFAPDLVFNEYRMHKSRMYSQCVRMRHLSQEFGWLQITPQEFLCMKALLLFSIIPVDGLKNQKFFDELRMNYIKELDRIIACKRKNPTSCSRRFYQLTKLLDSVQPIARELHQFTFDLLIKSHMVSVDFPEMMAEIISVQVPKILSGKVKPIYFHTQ
Method in brief: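 Stimulation of an AR-responsive β-lactamase reporter in GripTite HEK293 cells was measured after 16 h compound exposure at 37 °C, via CCF4 fluorescence after 2 h RT. EC50 from Hill fits, normalized to R1881 at 30 nM.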

| SMILES | Potency [1] | Potency [2] | Potency [3] | Potency [4] | Potency [5] | Potency [6] | Potency [7] | Potency [8] | Potency [9] | Potency [10] | Potency [11] | Potency [12] | outcome [13] | Potency [14] | Potency [15] | outcome [16] | outcome [17] | Potency [18] | Potency [19] | activation [20] [%] |
| --- | --- | --- | --- | --- | --- | --- | --- | --- | --- | --- | --- | --- | --- | --- | --- | --- | --- | --- | --- | --- |
| FC(F)(F)c1ccccc1Cl | inactive | inactive | inactive | inactive | inactive | inactive | inactive | inactive | inactive | inactive | inactive | inactive | inactive | inactive | inactive | inactive | inactive | inactive |  |  |
| Oc1cccc(Nc2ccccc2)c1 | inactive | inactive | inactive | inactive | inactive |  | inactive | inactive |  | inactive | inactive | inactive | inactive | inactive | inactive | inactive | inactive | 25.1 µM (active) | inactive |  |
| CC(C)Nc1ccccc1 | inactive | inactive | inactive | inactive | inactive | inactive | inactive | inactive | inactive | inactive | inactive |  | inactive | inactive | inactive | inactive | inactive | inactive | inactive |  |
| CC(=O)Nc1cccc(N)c1 | inactive | inactive | inactive | inactive | inactive | inactive | inactive | inactive |  | inactive | inactive | inactive | inactive | inactive | inactive | inactive | inactive | inactive | inactive |  |
| CNc1ccccc1 | inactive | inactive | inactive | inactive | inactive | inactive | inactive | inactive |  | inactive | inactive | inactive | inactive | inactive | inactive | inactive | inactive | inactive | inactive |  |
| CO[Si](CCCNCCC[Si](OC)(OC)OC)(OC)OC | inactive | inactive | inactive | inactive | inactive | inactive | inactive | inactive |  | inactive | inactive | inactive | inactive | inactive | inactive | inactive | inactive | inactive |  |  |
| COc1ccc(N=[N+]([O-])c2ccc(OC)cc2)cc1 | inactive | inactive | inactive | inactive | inactive | inactive | inactive | inactive |  | inactive | inactive |  | inactive | inactive | inactive | inactive | inactive | inactive | inactive |  |
| O=C(O)c1cccc(Cl)c1Cl | inactive | inactive | inactive | inactive | inactive | inactive | inactive | inactive | inactive | inactive | inactive |  | inactive | inactive | inactive | inactive | inactive | inactive | inactive |  |
| CCOc1cccc(N)c1 | inactive | inactive | inactive | inactive | inactive | inactive | inactive | inactive | inactive | inactive | inactive | inactive |  | inactive | inactive | inactive | inactive | inactive | inactive |  |
| CCCCCCCCC/C=C/CC1CC(=O)OC1=O (stereo unspecified) | inactive | inactive | inactive | inactive | inactive | inactive | inactive | inactive |  | inactive | inactive | inactive | inactive | inactive | inactive | inactive | inactive | inactive | inactive |  |
| O=C1OC(=O)c2cc([N+](=O)[O-])ccc21 | inactive | inactive | inactive | inactive | inactive |  | inactive | inactive | inactive | inactive | inactive | inactive | inactive | inactive | inactive | inactive | inactive | inactive | inactive |  |
| O=C1C=CCCC1 | inactive | inactive | inactive | inactive |  |  | inactive |  | inactive | inactive | inactive | inactive | inactive |  | inactive | inactive | inactive | inactive | inactive |  |
| COc1ccc(N)c(OC)c1 | inactive | inactive | inactive | inactive | inactive | inactive | inactive | inactive | inactive | inactive | inactive |  | inactive |  | inactive | inactive | inactive | inactive | inactive |  |
| Nc1cc([N+](=O)[O-])ccc1C(=O)O | inactive | inactive | inactive | inactive | inactive | inactive | inactive | inactive |  | inactive | inactive | inactive | inactive | inactive | inactive | inactive | inactive | inactive | inactive |  |
| COC(=O)CC#N | inactive | inactive | inactive | inactive | inactive | inactive | inactive | inactive |  | inactive | inactive | inactive | inactive | inactive |  | inactive | inactive | inactive | inactive |  |
| CC(=O)Nc1ccccc1C | inactive | inactive | inactive | inactive | inactive | inactive | inactive | inactive | inactive | inactive | inactive |  | inactive | inactive |  | inactive | inactive | inactive |  |  |
| NC(=O)/N=N/C(N)=O | inactive | inactive | inactive | inactive | inactive |  | inactive | inactive | inactive | inactive | inactive |  | inactive | inactive | inactive | inactive | inactive | inactive | inactive |  |
| COC(=O)CS | inactive | inactive | inactive | inactive | inactive | inactive | inactive | inactive |  | inactive | inactive | inactive | inactive | inactive | inactive | inactive | inactive | inactive | inactive |  |
| CCNc1cc(O)ccc1C | inactive | inactive | inactive | inactive | inactive | inactive | inactive | inactive | inactive | inactive | inactive | inactive | inactive | inactive | inactive | inactive | inactive | inactive |  |  |
| Cc1ccco1 | inactive | inactive | inactive | inactive | inactive | inactive | inactive | inactive | inactive | inactive | inactive | inactive | inactive | inactive | inactive | inactive | inactive | inactive |  |  |
| Cc1ccc(C#N)cc1 | inactive | inactive | inactive | inactive | inactive | inactive | inactive | inactive |  | inactive | inactive | inactive | inactive | inactive | inactive | inactive | inactive | inactive | inactive |  |
| O=[N+]([O-])c1cccc(Cl)c1 | inactive | inactive | inactive | inactive | inactive | inactive | inactive | inactive | inactive | inactive | inactive | inactive | inactive | inactive | inactive | inactive | inactive | inactive |  |  |
| C=C(C)C(=O)OCC(C)O (stereo unspecified) | inactive | inactive | inactive |  | inactive | inactive | inactive | inactive |  | inactive | inactive | inactive |  |  |  | inactive | inactive | inactive | inactive |  |
| CCC(C)(C)C(=O)O | inactive | inactive | inactive | inactive | inactive | inactive | inactive | inactive |  | inactive | inactive | inactive | inactive | inactive |  | inactive |  | inactive | inactive | -5.44 |
